A selection: hits, their analogues and other compounds. The true share with any hit is near 3.5%.
GPR151 ag – human GPR151 activation; 650,000 compounds, 1% hits; Q8TDV0; AID 1508602; PathHunter beta-arrestin GPR151 cells, luminescence; activation, % at 11.2 µM; in the data active means activation above about 4.9%;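 further: 0% = median of compound wells and 100% = cells with positive control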
MITF inh – inhibitors of human MITF | 650,000 compounds, 0.91% hits | O75030 | AlphaScreen MITF homodimerization, bead proximity signal | inhibition, % at 2.6 µM; in the data active means inhibition above about 50%;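 further: 0% = vehicle wells with protein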
FBW7 activator – activators of human E3 ligase FBW7; Q969H0; normalized activity (activation), % at 26.1 µM; AID 1259310; 650,000 compounds, 0.13% hits; AlphaScreen FBW7–phospho-cyclin E peptide binding, activator screen; in the data active means normalized activity above about 1.9%;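 further: purified mutant Fbw7 with reduced substrate affinity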
TEAD-YAP block – TEAD-YAP interaction inhibition. HEK-TIYL cells, TEAD-Gal4/YAP UAS-luciferase luminescence. AID 1259422. 640,000 compounds, 1.4% hits. inhibition, % at 9.12 µM; in the data active means inhibition above about 32%;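 further: 0% = median of test compound wells and 100% = reference inhibitor wells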
Starred values were filed as active, the others as inactive; ! = a repeat was not active.

SMILES	GPR151 ag	MITF inh	FBW7 activator	TEAD-YAP block
O=C(/C=C\c1cccs1)Nc1ccccc1NC(=O)c1ccccc1F	0	-1	0	7
O=[N+]([O-])c1cc(-c2ccc(/C=N\n3cnnc3)o2)ccc1O	-3	58*	0	5
O=C(c1ccccc1Br)N1CCN(c2ccccn2)CC1	2	-1	0	-5
c1ccc2nc(-c3nc4ccccc4o3)ccc2c1	-10	0	0	77*
Cc1nc(CC(=O)c2ccc(O)c(O)c2O)cs1	-1	79*	0	-15
COC1(C)N(c2ccc(C)cc2)CC(=Nc2ccc(C)cc2)N1c1ccc(C)cc1 (centres undefined)	1	9	0	38*
Cc1ccccc1OCC(=O)Nc1ncc(Cc2ccc(F)cc2)s1	-1	-6	0	51*
Cc1[nH]ccc2c1[nH]c1cc(=O)ccc12	-1	27	0	37*!
CS(=O)(=O)CCC(C(=O)Nc1cccc2cccnc12)N1C(=O)c2ccccc2C1=O (centres undefined)	0	9	0	0
COc1cccc(/C=N/NC(=O)c2ccc(O)cc2)c1O	-1	-27	0	21
O=C(c1cc(COc2ccc3ncccc3c2)on1)N1CCCC(O)C1 (centres undefined)	0	5	0	10
O=C(CCCOc1ccccc1)Nc1ccc(S(=O)(=O)Nc2ncccn2)cc1	-2	0	0	-6
Cc1ccc(CN2CCCC(C(=O)N3CCCCC3)C2)cc1 (centres undefined)	1	34	0	6
c1ccc(COc2ccc(OCCN3CCCC3)cc2)cc1	0	6	0	-21
NS(=O)(=O)c1cccc2c1c([N+](=O)[O-])cc1[nH]c(=O)c(=O)[nH]c12	0	69*!	1	-2
Cc1ncn(-c2ccc(Nc3ncc4cccc(-c5ccccn5)c4n3)cc2)n1	0	22	0	42*
CCOC(=O)CCC(=O)Nc1cc(-c2ccc(C)cc2)[nH]n1	0	-7	0	2
CN(C)C(=O)n1nnc2ccccc21	0	14	0	59*
Cc1nn2c(NCCN(C)C)c3c(nc2c1-c1ccc(F)cc1)CCC3	1	4	0	8
COc1cc(/C=c2/sc3nc4ccccc4n3c2=O)ccc1OC(C)=O	-1	13	0	-4
O=C(NCCOc1cccnc1)c1ccc(OC2CCN(CCc3ccccc3)CC2)cc1	-2	17	0	42*
CCOCCCNC(=O)c1cccc(NC2=NC3CS(=O)(=O)CC3S2)c1 (centres undefined)	-1	3	0	-17
O=C(/C=C/Nc1ccc(I)cc1)c1cccs1	0	23	0	41*
CC(=O)Nc1ccc(OCC[n+]2ccccc2)cc1	0	13	1	-77
O=[N+]([O-])c1cccc(CSc2nnc(-c3ccccn3)o2)c1	1	-6	0	-13
SMILES	GPR151 ag	MITF inh	FBW7 activator	TEAD-YAP block
CC(=O)NCC(=O)N1CCC(Oc2ccc(C(=O)NCCc3ccccc3)cc2)CC1	-1	7	0	33*
COc1ccccc1-c1c2cc(O)c(=O)cc-2oc2cc(O)c(O)cc12	-1	104*	0	8
CCC(/C=C1\Sc2ccccc2N1CC)=C\c1sc2ccccc2[n+]1CC	0	44	0	82*
CC(C)c1ccc2oc(-c3ccc(NC(=O)COc4ccc5ccccc5c4)cc3)nc2c1	0	2	0	42*
Cc1cc(OCC(O)CNC2CCCC2)ccc1C(C)C (centres undefined)	0	13	0	12
COCCCN1C(=O)c2[nH]nc(-c3ccccc3O)c2C1c1cccc(Cl)c1 (centres undefined)	1	9	0	36*
COC(=O)c1nc2n(n1)C(c1cc(OC)c(OC)c(OC)c1)C=C(c1cccs1)N2 (centres undefined)	0	-1	0	52*
Cc1cc(OC(C)C(=O)N(Cc2ccco2)C2CCS(=O)(=O)C2)ccc1Cl (centres undefined)	-1	7	0	8
Cc1c(C(=O)NC2CC2)oc2ccc(S(=O)(=O)N3CCCC(C)C3)cc12 (centres undefined)	1	-1	0	8
Cc1nc(SCc2ccc(Br)cc2)n[nH]1	0	15	0	33*
Cc1nc(NC(=O)COc2ccc(Cl)cc2Cl)sc1C	-7	7	0	74*
CC(C)(C)c1ccc(/C=N/NC(=O)C2COc3ccccc3O2)cc1 (centres undefined)	-1	6	0	35*
CCc1cc2c(NCc3ccccc3)ncnc2s1	2	-21	0	17
Cn1c(C(=O)O)c(CC(=O)Nc2ccc3c(c2)OCCO3)c2ccccc21	-1	21	0	35*
Cn1ncc(-c2ccnc(Nc3ccc(-n4cnc(N5CCOCC5)n4)cc3)c2)c1NC(=O)Cc1ccccc1	1	-2	-1	42*
Cc1ncn(-c2ccc(Nc3nccc(-c4cc(N5CCOCC5)cc(S(C)(=O)=O)c4)n3)cc2)n1	0	-1	0	41*
O=C(Cn1c(=O)[nH]c2ccccc21)NCc1ccc2c(c1)OCO2	-6	6	0	75*
O=C(Nc1cccc(-n2cnnn2)c1)C1CCCN(Cc2ccccc2)C1 (centres undefined)	-1	-4	0	2
CNC(=O)c1ccccc1Nc1cc(Nc2cccc(C)n2)ncc1C(F)(F)F	0	2	0	82*
COc1ccc(Nc2nccc(-c3cncc(N4CCOCC4)c3)n2)cc1OC	2	-11	0	47*
CCc1nnc(NC(=O)CN2CCN(c3ccc(C(C)=O)cc3)CC2)s1	-1	-9	0	32*
NS(=O)(=O)c1ccc(N=Nc2ccc(O)c3ncccc23)cc1	-1	80*	-1	24
O=C(Nc1ccc(I)cc1Cl)c1cccc([N+](=O)[O-])c1	-1	4	0	-8
Cc1cc(C(=O)N=c2sc3cc4c(cc3n2C)OCCO4)n(C)n1	-2	7	0	-15
CCOC(=O)c1c(C)oc2c1c1c(c3ccccc32)OCN(C(C)c2ccccc2)C1 (centres undefined)	-1	-2	0	-98
SMILES	GPR151 ag	MITF inh	FBW7 activator	TEAD-YAP block
CC(=O)N1CCc2c(sc(NC(=O)c3ccc4c(c3)OCCO4)c2C#N)C1	2	-5	0	40*
c1cc(-n2cnc3c(Nc4ccc(N5CCOCC5)cc4)nc(NCCN4CCOCC4)nc32)cs1	0	3	0	45*
O=C(Nc1ccc(N2CCCCC2)cc1)c1ncn[nH]1	-7	50	-1	82*
O=C(Cn1ccc(C(F)(F)F)n1)N/N=C/c1ccc(O)c(O)c1O	0	65*	-1	0
CC(=O)c1cccc(-c2nc(NCCO)c3ncn(-c4ccsc4)c3n2)c1	-2	19	0	49*
CCOC(=O)N1CCN(S(=O)(=O)c2ccc(C(=O)Nc3ccc(F)cc3)cc2)CC1	0	4	0	41*
Cc1ccc(S(=O)(=O)N2CCCCC2CCNC(=O)C(=O)NC2CCCC2)cc1 (centres undefined)	4	0	0	4
Cc1nn(Cc2ccc(C(=O)NNC(=O)/C=C/c3ccc([N+](=O)[O-])o3)cc2)c(C)c1Br	-1	-8	0	9
CC(C)(C)c1ccc(-c2nc3cc(NC(=O)c4ccc(Br)o4)ccc3o2)cc1	0	-10	0	37*
O=C(Nc1ccc(F)cc1)N1CCN(c2cnccn2)CC1	1	-2	0	7

Compound activity as filed in PubChem BioAssay.
